In all, about 330,000 compounds went through this assay and about 2,800 (0.85%) were called active. Only a selection was taken, and actives are over-represented in it overall. A number with no mark means an inactive call.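 The calls were made as follows: active = mean inhibition across replicates of 60% or more, whatever share of single replicates reaches that level; inconclusive = some that reach 60%, reason not given; inactive = mean inhibition across replicates below 60%.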

This assay can be described thus: inhibitors of MITF-dependent TRPM1 promoter reporter, primary screen, cell-based, SK-MEL-5, single point, luciferase (AID 488899). The conditions noted are these: SK-MEL-5 TRPM1 promoter luciferase, 24 h; at 12.5 µM; active compounds read high.
Broadly, the inhibition is the change of the read-out against control, counted positive when it falls. For `Cc1cc(C)nc(SCc2ccccc2C#N)n1`, the inhibition is 4.69%. On to `CC(=O)Oc1ccc2c(c1)C(=O)c1ccccc1C2=O`, for which the inhibition was -2.87%. The value for `CCOc1ccc(-n2c(O)c(/C=N/Nc3nc(C)cc(C)n3)c3ccccc3c2=O)cc1` was 67.6% (active); that for `Cc1c(Cl)c([N+](=O)[O-])nn1Cc1ccc(C(=O)N/N=C\c2cc(Cl)ccc2O)o1` was 65.8% (active). Turning to `O=C(CN1CCN(c2ncccn2)CC1)Nc1ccccc1C(F)(F)F`, the inhibition was 18.5%. As for `COc1ccccc1-n1nnnc1S(=O)(=O)Cc1ccc(Cl)cc1`, the inhibition was 73.6% (active). The result for `O=C(O)CCCCCNc1ncnc2ccc(Br)cc12` reads 1.66%; that for `O=C(CCl)N(Cc1cccc([N+](=O)[O-])c1)c1cccc(Cl)c1`, 66.2% (active); that for `COc1ccc(S(=O)(=O)/N=C2\C=C(NS(=O)(=O)c3ccccc3)C(=O)c3ccccc32)cc1`, 12.7%. Regarding `CC(C)(C)n1nc(Cc2cccc3ccccc23)c(C#N)c1N`, the inhibition is 4.42%. `Cn1c(=O)c2c(n(Cc3ccccc3)c1=O)NC(=O)C2CC(=O)N1CCc2ccccc2C1` (stereo unspecified): the inhibition is -5.67%. The value for `CC(=O)Nc1ccc(NC(=O)C(C)n2c3ccccc3c3nc(=O)cc(C)n32)cc1` (stereo unspecified) was 11.5%. For `CCCCNC(=O)C(C)N(CCN(C)C)C(=O)CCCCCN1C(=O)NC(c2ccc(Cl)cc2)C(C(=O)OCc2ccccc2)=C1C` (stereo unspecified), the inhibition was 94.5% (active).

Regarding `CCCCOc1ccc(C(=O)NN2CCN(C)CC2)cc1`, the inhibition was -7.2%. The result for `COc1ccc(CCNC(=O)c2cnc(Cl)c(Cl)c2)cc1` reads 1.33%; that for `CCN(CC(=O)Nc1c(F)cccc1F)C(=O)Cc1cccs1`, -11.1%; that for `O=C(Nc1ccncc1)c1ccc(Cl)c([N+](=O)[O-])c1`, -0.779%.

As for `COC(=O)c1ccc(CN2CCC(CO)(Cc3ccc(OC)cc3)CC2)cc1`, the inhibition was -13%. Consider `C/C(=N\OCC(=O)O)c1ccc(Cl)cc1`, for which the inhibition was -2.61%. `COc1cc(NC(=O)c2cncc(-c3ccc(C#N)cc3)c2)cc(C(=O)Nc2cccc(C(F)(F)F)c2)c1`: the inhibition is 71.3% (active). The value for `CCN1CCC(O)(/C=C/c2ccc(C)cc2)C(C(=O)/C=C/c2ccc(C)cc2)C1` (stereo unspecified) was 77.1% (active); that for `COc1ccc2sc(-c3ccc(N(C)C)cc3)c(-c3ccc4cc[nH]c4c3)c2c1` was -103%; that for `O=C(C1CC(=O)N(C2CCCC2)C1)N1CCN(c2cccc(C(F)(F)F)c2)CC1` (stereo unspecified) was 3.91%. The value for `C/C(=N\NC(=O)Cc1ccc(Cl)cc1)c1ccccn1` was 80% (active); that for `COc1ccc2[nH]c3c(C)c4cc[n+](C)cc4c(C)c3c2c1` was 50.4%. The value for `CNN/C(N=Cc1ccc([N+](=O)[O-])s1)=N\S(=O)(=O)c1cc(C)c(Cl)cc1SCc1ccccc1` was 24.1%; that for `CC(NC(=O)c1ccccc1)C(=O)Nc1ccccc1` (stereo unspecified) was -6.34%. With `CC12CN3CCN(CC(C3)/C1=N\NC(=O)c1ccccc1N)C2`, the inhibition is 9.43%. The result for `Cc1cc(F)ccc1NC(=S)NCCc1ccccc1` reads 7.66%. The result for `CC[C@]1(O)C[C@@H]2CN(CCc3c([nH]c4ccccc34)[C@@](C(=O)OC)(c3cc4c(cc3OC)N(C)[C@H]3[C@@](O)(C(=O)OC)[C@H](OC(C)=O)[C@]5(CC)C=CCN6CC[C@]43[C@@H]65)C2)C1` reads 62.2% (active); that for `Cc1cccc(C(=O)OC(C)CN2CCN(C)CC2)c1` (stereo unspecified), -41.9%; that for `CCN(CC)S(=O)(=O)c1cc(C(=O)Nc2cc(S(=O)(=O)N3CCOCC3)ccc2N2CCCC2)ccc1F`, 6.91%.

On to `COc1cc(O)c2c(=O)c3c(O)c(O)ccc3oc2c1OC`, for which the inhibition is -1.36%. Consider `CCN(CC)CCn1c2ccc(Cl)cc2c2nc(C)sc21`, for which the inhibition was 6.02%.

For the compound `O=C(NCC(=O)N1CCCCCCC1)c1ccccc1Cl`, the inhibition was -25.1%.

Regarding `COc1ccccc1NC(=O)CCC(=O)N1CC(C)Oc2ccc(C)cc21` (stereo unspecified), the inhibition was -0.622%. The result for `CN(C)CC(O)COc1ccc(C(C)(C)c2ccc(OCC(O)CN(C)C)cc2)cc1` (stereo unspecified) reads 65.7% (active). The result for `CC(C(=O)NC1CCCC1)N1CCN(S(=O)(=O)c2ccccc2Cl)CC1` (stereo unspecified) reads -2.61%; that for `CCNC(=S)NCC`, 5.56%; that for `COC(=O)Cn1nc(-c2ccccc2)c2cc(Cl)ccc21`, -4.99%.

`O=c1[nH]c2cccnc2n(CCNc2ncc(C(F)(F)F)cc2Cl)c1=O`: the inhibition was -3.01%. The value for `Cc1ccc(CNS(=O)(=O)CCNC(=O)c2ccccc2)cc1` was -8.66%; that for `C=CCn1c(C)cc(C2=NNC(=NCC)SC2)c1C` was 98.4% (active); that for `CC(C)[C@@H](NC(=O)OC(C)(C)C)C(=O)NCC1CCC(C(=O)N[C@@H](Cc2ccccc2)C(=O)O)CC1` (stereo partly specified) was -3.13%. Take `CC(=O)Nc1ccc(S(=O)(=O)NC2Cc3ccccc3C2)cc1`: the inhibition is 4.61%.

As to `COc1cc2c(cc1OC)C(C(C)C)=NC(C)(C)C2`, the inhibition was 2.2%. Consider `COc1ccc2sc(-c3ccc(N(C)C)cc3)c(C#CCO)c2c1`, for which the inhibition was -46.5%. The result for `O=C(Nc1ccccc1)C1CCN(C(=O)c2ccc(Br)cc2)CC1` reads -9.91%. The result for `COc1cccc2c1C(=O)c1c(O)c3c(c(O)c1C2=O)CC(O)(C(C)=NNC(=O)c1ccc(Cl)c(Cl)c1)CC3OC1CC(N)C(O)C(C)O1` (stereo unspecified) reads 82.2% (active); that for `Cc1ccc(/C=C2/SC(=S)N(CCC(=O)NCCCN3CCOCC3)C2=O)cc1`, -20.1%. The result for `Cc1cccc(/C(N)=N/OC(=O)c2ccccc2Cl)c1` reads -7.17%.

For the compound `CC(C)c1cc(N=O)cc(C(C)C)c1O`, the inhibition is -4.28%. Regarding `N#Cc1ccc(Oc2ccc(C(F)(F)F)cc2NC(=O)c2ccc(F)cc2)cc1`, the inhibition was -2.39%. The result for `CC(=O)NC(Cc1ccc(F)c(F)c1)C(=O)NC1CCN(C(=O)c2ccc(C)cc2)CC1` (stereo unspecified) reads 7.52%. For `CCOc1ccc(C(=O)CCC(=O)Nc2ccncc2)cc1`, the inhibition is 8.37%. As for `N#CCSc1nc(-c2ccccc2)nc2ccc(F)cc12`, the inhibition is 6.09%.

Values taken from PubChem BioAssay AID488899 (Broad Institute, 2010).
